Measured values taken from PubChem BioAssay AID1159580 (chemical genetic matrix, 2015).
“And” between values parts separate entries of the source, which are not always exact repeats. Equal entries are not always repeated. Screen size: about 5,500 compounds; about 2,000 (36%) were called active. Roughly 18% stayed inconclusive and do not appear here. Rule as the data show it: active = normalized growth mostly below about 0.91 (no sharp cut-off); inconclusive = no clear call, values can overlap the other calls; inactive = mostly above about 0.92. The list shows a part of the results.

Assay: chemical genetic growth profiling, strain panel (AID 1159580);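 also: tested at 20 µM; growth read once vehicle control cultures reached saturation at 30 °C; 1 = growth at the plate median or of vehicle wells; lower values mean less growth of the strain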
Conditions: growth OD

Measured: normalized growth

O=C1CCCN1CC#CCN1CCCC1
inactive: S. cerevisiae deletion strains, locus YJR075W, strain HOC1, hits give low values 0.988 and 1 | S. cerevisiae deletion strains, locus YKL009W, strain mrt4, hits give low values 1.02 and 1.05 | S. cerevisiae deletion strains, locus YKL068W, hits give low values 1 | S. cerevisiae deletion strains, locus YKL085W, strain MDH1 (second series), hits give low values 1.02 | S. cerevisiae deletion strains, locus YKL085W, strain MDH1, hits give low values 1.02 | S. cerevisiae deletion strains, locus YKL160W, strain elf1, hits give low values 1.02 | S. cerevisiae deletion strains, locus YKL190W, strain CNB1, hits give low values 0.989 and 1.02 | S. cerevisiae deletion strains, locus YKR001C, strain vps1, hits give low values 1.01 and 1.02 | S. cerevisiae deletion strains, locus YKR026C, strain gcn3, hits give low values 1.02 | S. cerevisiae deletion strains, locus YKR091W, strain srl3, hits give low values 1.02 | S. cerevisiae deletion strains, locus YLL001W, strain dnm1, hits give low values 1.02 | S. cerevisiae deletion strains, locus YLL026W, hits give low values 1.01 | S. cerevisiae deletion strains, locus YLL041C, strain sdh2, hits give low values 1.02 | S. cerevisiae deletion strains, locus YLR027C, strain aat2, hits give low values 1.02 | S. cerevisiae deletion strains, locus YLR039C, strain RIC1, hits give low values 1.03 and 1.01 | S. cerevisiae deletion strains, locus YLR058C, strain SHM2, hits give low values 1.01 | S. cerevisiae deletion strains, locus YLR102C, strain apc9, hits give low values 1.01 and 1.02 | S. cerevisiae deletion strains, locus YLR113W, strain HOG1, hits give low values 1.04 | S. cerevisiae deletion strains, locus YLR221C, strain rsa3, hits give low values 1 | S. cerevisiae deletion strains, locus YLR258W, strain gsy2, hits give low values 1.02 | S. cerevisiae deletion strains, locus YLR262C, strain YPT6 (second series), hits give low values 1.03 | S. cerevisiae deletion strains, locus YLR262C, strain YPT6, hits give low values 1.05 and 1.02 | S. cerevisiae deletion strains, locus YLR268W, strain sec22, hits give low values 1.02 and 0.991 | S. cerevisiae deletion strains, locus YLR320W, strain mms22, hits give low values 1.02 | S. cerevisiae deletion strains, locus YLR330W, strain CHS5, hits give low values 1 and 1.01 | S. cerevisiae deletion strains, locus YLR342W, strain FKS1 (second series), hits give low values 1.02 and 1.06 | S. cerevisiae deletion strains, locus YLR342W, strain FKS1, hits give low values 1.02 | S. cerevisiae deletion strains, locus YLR357W, strain rsc2, hits give low values 1.05 | S. cerevisiae deletion strains, locus YLR370C, strain arc18, hits give low values 1.02 | S. cerevisiae deletion strains, locus YLR371W, strain rom2, hits give low values 0.994 and 1.03 | S. cerevisiae deletion strains, locus YLR384C, strain iki3, hits give low values 1.03 | S. cerevisiae deletion strains, locus YLR418C, strain cdc73, hits give low values 1.05 and 0.979 | S. cerevisiae deletion strains, locus YML016C, strain PPZ1, hits give low values 1.01 | S. cerevisiae deletion strains, locus YML032C, strain rad52, hits give low values 1.01 and 1.04 | S. cerevisiae deletion strains, locus YML120C, strain ndi1, hits give low values 1.03 | S. cerevisiae deletion strains, locus YML124C, strain tub3, hits give low values 1 | S. cerevisiae deletion strains, locus YMR058W, strain fet3, hits give low values 1.03 | S. cerevisiae deletion strains, locus YMR078C, strain ctf18, hits give low values 1.03 and 1.02 | S. cerevisiae deletion strains, locus YMR125W, strain sto1, hits give low values 1.04 | S. cerevisiae deletion strains, locus YMR129W, hits give low values 1.03 | S. cerevisiae deletion strains, locus YMR205C, strain PFK2, hits give low values 1.02 | S. cerevisiae deletion strains, locus YMR223W, strain ubp8, hits give low values 1.02 and 1.03 | S. cerevisiae deletion strains, locus YMR231W, strain pep5, hits give low values 1.03 | S. cerevisiae deletion strains, locus YMR263W, strain SAP30, hits give low values 1.01 | S. cerevisiae deletion strains, locus YMR307W, strain GAS1, hits give low values 1 and 0.983 | S. cerevisiae deletion strains, locus YNL067W, strain RPL9B, hits give low values 0.998 and 1.01 | S. cerevisiae deletion strains, locus YNL071W, strain lat1, hits give low values 1.02 | S. cerevisiae deletion strains, locus YNL128W, strain TEP1, hits give low values 1.01 | S. cerevisiae deletion strains, locus YNL153C, strain GIM3, hits give low values 1.03 and 0.992 | S. cerevisiae deletion strains, locus YNL175C, strain NOP13, hits give low values 0.992 | S. cerevisiae deletion strains, locus YNL183C, strain NPR1, hits give low values 0.999 | S. cerevisiae deletion strains, locus YNL197C, strain WHI3, hits give low values 0.986 | S. cerevisiae deletion strains, locus YNL209W, strain ssb2, hits give low values 1.02 | S. cerevisiae deletion strains, locus YNL224C, strain SQS1, hits give low values 1.01 | S. cerevisiae deletion strains, locus YNL233W, strain BNI4, hits give low values 0.993 and 0.996 | S. cerevisiae deletion strains, locus YNL248C, strain rpa49, hits give low values 1.03 | S. cerevisiae deletion strains, locus YNL250W, strain rad50, hits give low values 1.02 and 1.01 | S. cerevisiae deletion strains, locus YNL271C, strain bni1, hits give low values 1.01 and 1.03 | S. cerevisiae deletion strains, locus YNL298W, strain CLA4, hits give low values 1.03 | S. cerevisiae deletion strains, locus YNL307C, strain MCK1, hits give low values 1.02 and 1.03 | S. cerevisiae deletion strains, locus YNL322C, strain KRE1 (second series), hits give low values 1.02 | S. cerevisiae deletion strains, locus YNL322C, strain KRE1, hits give low values 1 and 1.01 | S. cerevisiae deletion strains, locus YNR049C, strain mso1, hits give low values 1.02 | S. cerevisiae deletion strains, locus YNR052C, strain pop2, hits give low values 1.01 and 1.04 | S. cerevisiae deletion strains, locus YOL006C, strain TOP1, hits give low values 1.03 and 1.04 | S. cerevisiae deletion strains, locus YOL012C, strain htz1 0.71 and 1.25 | S. cerevisiae deletion strains, locus YOL147C, strain pex11, hits give low values 1.01 | S. cerevisiae deletion strains, locus YOR001W, strain rrp6, hits give low values 1.04 | S. cerevisiae deletion strains, locus YOR061W, strain CKA2, hits give low values 1.01 | S. cerevisiae deletion strains, locus YOR069W, strain VPS5, hits give low values 1 and 1.01 | S. cerevisiae deletion strains, locus YOR070C, strain gyp1, hits give low values 1.02 | S. cerevisiae deletion strains, locus YOR080W, strain dia2, hits give low values 1.03 | S. cerevisiae deletion strains, locus YOR083W, strain WHI5 (second series), hits give low values 1.02 | S. cerevisiae deletion strains, locus YOR083W, strain WHI5, hits give low values 1.02 | S. cerevisiae deletion strains, locus YOR106W, strain vam3, hits give low values 1.05 | S. cerevisiae deletion strains, locus YOR136W, strain idh2, hits give low values 1.01 and 1.02 | S. cerevisiae deletion strains, locus YOR144C, strain elg1, hits give low values 1 and 1.01 | S. cerevisiae deletion strains, locus YOR184W, strain ser1, hits give low values 1.04 and 1.05 | S. cerevisiae deletion strains, locus YOR231W, strain MKK1, hits give low values 1.06 | S. cerevisiae deletion strains, locus YOR265W, strain rbl2, hits give low values 1.02 | S. cerevisiae deletion strains, locus YOR270C, strain vph1, hits give low values 1.08 | S. cerevisiae deletion strains, locus YOR290C, strain snf2, hits give low values 1.02 | S. cerevisiae deletion strains, locus YOR316C, strain cot1, hits give low values 1.01 | S. cerevisiae deletion strains, locus YPL051W, strain arl3, hits give low values 1.02 | S. cerevisiae deletion strains, locus YPL055C, strain LGE1, hits give low values 0.986 and 1.01 | S. cerevisiae deletion strains, locus YPL078C, strain atp4, hits give low values 1.04 | S. cerevisiae deletion strains, locus YPL106C, strain sse1, hits give low values 1.02 | S. cerevisiae deletion strains, locus YPL240C, strain hsp82, hits give low values 1.03 | S. cerevisiae deletion strains, locus YPL241C, strain CIN2, hits give low values 1 and 1.01 | S. cerevisiae deletion strains, locus YPL256C, strain CLN2, hits give low values 1.02 | S. cerevisiae deletion strains, locus YPR119W, strain clb2, hits give low values 1.01 | S. cerevisiae deletion strains, locus YPR141C, strain kar3, hits give low values 1.01 | S. cerevisiae deletion strains, locus YPR163C, strain tif3, hits give low values 1.02 and 1 | S. cerevisiae deletion strains, locus YPR167C, strain met16, hits give low values 1.02 and 1.03 | S. cerevisiae deletion strains, strain wtn01, hits give low values 1.03 and 1.02 | S. cerevisiae strains, strain wild type, hits give low values 1 and 1.01
